27 molecules from PubChem BioAssay (EPA / NIEHS) can be followed below.

Activity calls are given as the source filed them. The calls were made as follows: active = hit-call score of the fitted dose curve at least 0.9, where 1 is the maximum; inactive = score below 0.9.

A short description of experiment [1]: ATG_E_Box_CIS: Attagene CIS-FACTORIAL HepG2 Assay for human Enhancer Box (E-box) (AID 2282936). The conditions noted are these: HepG2 E-box cis-reporter transcription, actives raise or lower the signal. The gist of the method: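 E-box-driven reporter transcripts measured in transiently transfected HepG2 after 24 h exposure: RNA reverse-transcribed, PCR-amplified, fluorescently labelled, digested and resolved by capillary electrophoresis. Gain or loss relative to DMSO.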

Experiment [2] can be described thus: ATG_M_61_CIS: Attagene CIS-FACTORIAL HepG2 Assay for M61 Transcription Factor (Internal Marker) (AID 2282937). The conditions noted are these: HepG2 Attagene CIS-FACTORIAL M61 internal marker reporter; actives raise or lower the signal. The gist of the method: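 Using transiently transfected HepG2 liver cells, reporter transcript levels were assessed 24 h post-dosing by RT-PCR and capillary electrophoresis. Changes in either direction were fitted relative to DMSO controls.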

Experiment [3] in a line: ATG_EGR_CIS: Attagene CIS-FACTORIAL HepG2 Assay for human Early Growth Response 1 (EGR1) (AID 2282938). The conditions noted are these: HepG2 Attagene CIS-FACTORIAL EGR reporter mRNA; actives raise or lower the signal. The procedure, abridged:
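Fluorescent capillary-electrophoresis signal of reporter cDNA fragments serves as read-out. HepG2 cells bear transiently transfected cis-promoter reporter units and are exposed 24 h; gain- or loss-of-signal is fitted against DMSO.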

Experiment [4] can be described thus: ATG_M_19_CIS: Attagene CIS-FACTORIAL HepG2 Assay for M19 Transcription Factor (Internal Marker) (AID 2282939). The conditions noted are these: HepG2 Attagene CIS-FACTORIAL M19 internal marker reporter; actives raise or lower the signal. The procedure, abridged: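 HepG2, MRTU transient transfection, 24 h dosing. Total RNA → RT-PCR → 6-FAM primer extension → HpaI digest → CE fluorescence. Bidirectional curve fit, DMSO negative control.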

Experiment [5] is described as follows: ATG_Ets_CIS: Attagene CIS-FACTORIAL HepG2 Assay for human Erythroblast Transformation Specific (ETS) (AID 2282941). The conditions noted are these: HepG2 ETS cis-reporter transcription, actives raise or lower the signal. The gist of the method: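 Cis-regulated reporter mRNA induction in HepG2 (transient transfection), 24 h exposure, RT-PCR plus capillary electrophoresis detection; DMSO serves as negative control and baseline.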

Experiment [6] addresses Hepatocyte nuclear factor 3-beta (Homo sapiens) (UniProt Q9Y261). Kind of experiment: ATG_FoxA2_CIS: Attagene CIS-FACTORIAL HepG2 Assay for human Forkhead box A2 (FOXA2) (AID 2282942). The conditions noted are these: HepG2 cis-reporter transcription factor activity, 24 h; actives raise or lower the signal. The procedure, abridged:
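Fluorescence signal of reporter cDNA fragments, separated by capillary electrophoresis, reflects endogenous transcription factor activity in transfected HepG2 after 24 h. Both increases and decreases fitted against DMSO.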

The nature of experiment [7]: ATG_FoxO_CIS: Attagene CIS-FACTORIAL HepG2 Assay for human Forkhead box O (FoxO) (AID 2282943). The conditions noted are these: HepG2 Attagene cis-reporter, FoxO element, mRNA; actives raise or lower the signal. The procedure, abridged: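 Human hepatoma HepG2 cells carry transiently introduced reporter transcription units controlled by cis promoter elements. Chemical treatment lasted 24 h, and mRNA signal was compared with DMSO.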

The nature of experiment [8]: ATG_GATA_CIS: Attagene CIS-FACTORIAL HepG2 Assay for human GATA Binding Protein (AID 2282944). The conditions noted are these: HepG2 GATA cis-element reporter, Attagene multiplex mRNA; actives raise or lower the signal. The gist of the method:
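Cells: HepG2, transiently transfected with cis-regulated reporter transcription units. Exposure: 24 h. Detection: RT-PCR plus capillary electrophoresis of FAM-labeled fragments. Analysis: bidirectional, DMSO as baseline.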

A short description of experiment [9]: ATG_GLI_CIS: Attagene CIS-FACTORIAL HepG2 Assay for human Zinc Finger Protein GLI1 (AID 2282945). The conditions noted are these: HepG2, Attagene cis-factorial reporter mRNA, GLI element; actives raise or lower the signal. The gist of the method:
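Bidirectional curve fits relative to DMSO, using reporter mRNA levels from RT-PCR plus capillary electrophoresis. Cells were HepG2 transiently carrying cis-regulated reporter constructs, harvested 24 h after dosing.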

Hepatocyte nuclear factor 3-beta (Homo sapiens), sequence (Q9Y261 whole entry, looked up, the tested form may be a part): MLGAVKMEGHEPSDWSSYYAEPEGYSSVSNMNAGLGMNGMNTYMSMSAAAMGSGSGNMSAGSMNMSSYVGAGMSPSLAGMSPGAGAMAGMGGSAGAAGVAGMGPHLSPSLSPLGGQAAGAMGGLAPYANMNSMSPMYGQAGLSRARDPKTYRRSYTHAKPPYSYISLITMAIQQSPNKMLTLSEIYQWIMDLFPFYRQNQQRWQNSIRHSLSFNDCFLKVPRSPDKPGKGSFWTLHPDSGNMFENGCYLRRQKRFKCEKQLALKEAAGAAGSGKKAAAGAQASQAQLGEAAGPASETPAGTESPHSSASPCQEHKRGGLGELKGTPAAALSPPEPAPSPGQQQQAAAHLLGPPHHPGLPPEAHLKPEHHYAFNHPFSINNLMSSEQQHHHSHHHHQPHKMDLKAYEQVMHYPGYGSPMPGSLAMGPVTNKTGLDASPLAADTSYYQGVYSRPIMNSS

For the molecule `Oc1ccc2cc(SSc3ccc4cc(O)ccc4c3)ccc2c1`, the outcome in experiment [1], in experiment [2], in [4], in experiment [5], in experiment [6] and in experiment [7] was inactive. For the same molecule, the molecule was called inactive in experiment [8] and in experiment [9]. The AC50 in experiment [3] is 27700 nM (active).
As to `Cc1ncc[nH]1`, the outcome in [1], in [2], in [3], in [4], in experiment [5] and in [6] was inactive. For the same molecule, the molecule was called inactive in [7], in experiment [8] and in [9].
For the molecule `ClC(c1ccccc1)(c1ccccc1)c1ccccc1`, the result in experiment [1], in experiment [2], in [3], in experiment [4], in [5] and in experiment [6] was inactive. Besides, the outcome in [7], in experiment [8] and in [9] was inactive.
As to `C[C@H]1O[C@@H](O[C@H]2[C@@H](O)C[C@H](O[C@H]3[C@@H](O)C[C@H](O[C@H]4CC[C@@]5(C)[C@H](CC[C@@H]6[C@@H]5C[C@@H](O)[C@]5(C)[C@@H](C7=CC(=O)OC7)CC[C@]65O)C4)O[C@@H]3C)O[C@@H]2C)C[C@H](O)[C@@H]1O`, the outcome in [1], in [2], in experiment [4], in experiment [6] and in experiment [9] was inactive. The AC50 is 163 nM (active) in experiment [3], 145 nM (active) in [5], 202 nM (active) in [7] and 335 nM (active) in [8].
In the case of `COc1ccccc1N=Nc1c(S(=O)(=O)O)cc2cc(S(=O)(=O)O)cc(NC(C)=O)c2c1O`, the result in [1], in experiment [2], in experiment [3], in [4], in experiment [5] and in [6] was inactive. The call in experiment [7], in [8] and in [9] was inactive.
Regarding `Cc1cc(C)nc(NS(=O)(=O)c2ccc(N)cc2)n1`, the outcome in [1], in [2], in [3], in [4], in experiment [5] and in [6] was inactive. Moreover, the result in [7], in [8] and in experiment [9] was inactive.
Consider `O=C(Nc1ccc([N+](=O)[O-])cc1)Nc1ccc([N+](=O)[O-])cc1` (tested in a mixture with another compound), for which the result in experiment [1], in [2], in experiment [3], in [4], in experiment [5] and in [6] was inactive. Also, the molecule was called inactive in [7], in [8] and in experiment [9].
For the molecule `CCCN(CCC)S(=O)(=O)c1ccc(C(=O)O)cc1`, the outcome in experiment [1], in [2], in [3], in [4], in experiment [5] and in experiment [6] was inactive. Further, the outcome in experiment [7], in [8] and in experiment [9] was inactive.
With `IC(I)I`, the result in experiment [1], in experiment [2], in [3], in experiment [4], in experiment [5] and in [6] was inactive. Further, the molecule was called inactive in [7], in [8] and in [9].
Regarding `CCOC(=O)[C@@H](C)Oc1ccc(Oc2nc3ccc(Cl)cc3o2)cc1`, the outcome in experiment [1], in experiment [2], in [3], in experiment [4], in experiment [5] and in experiment [6] was inactive. Moreover, the call in [7], in experiment [8] and in experiment [9] was inactive.
For `C1=CC2C3C=CC(C3)C2C1` (stereo not drawn), the result in [1], in [2], in [3], in [4], in experiment [5] and in experiment [6] was inactive. Besides, the result in [7], in experiment [8] and in experiment [9] was inactive.
In the case of `CN(C)C(=S)SC(=S)N(C)C`, the result in experiment [1], in experiment [2], in experiment [3], in experiment [4], in experiment [5] and in experiment [6] was inactive. The result in experiment [7], in experiment [8] and in experiment [9] was inactive.
Consider `C=CC(C)(O)CCC=C(C)C` (stereo not drawn), for which the outcome in experiment [1], in experiment [2], in experiment [3], in [4], in experiment [5] and in experiment [6] was inactive. In addition, the molecule was classed as inactive in experiment [7], in [8] and in experiment [9].
`CCCCCC(C=O)=Cc1ccccc1`: the outcome in experiment [1], in [2], in experiment [3], in experiment [4], in experiment [5] and in [6] was inactive. For the same molecule, the call in [7], in experiment [8] and in [9] was inactive.
As for `C=C(C)[C@H]1CC=C(C)C(=O)C1`, the result in experiment [1], in [2], in [3], in experiment [4], in [5] and in experiment [6] was inactive. The call in [7], in [8] and in experiment [9] was inactive.
`COC(=O)c1ccc(OC)cc1`: the result in experiment [1], in [2], in experiment [3], in experiment [4], in [5] and in experiment [6] was inactive. In addition, the molecule was classed as inactive in [7], in [8] and in experiment [9].
For the molecule `CC1=C(Br)C(=O)C(Br)=C/C1=C(/c1ccccc1S(=O)(=O)O)c1cc(Br)c(O)c(Br)c1C`, the outcome in experiment [1], in experiment [2], in experiment [3], in experiment [4], in experiment [5] and in [6] was inactive. The call in experiment [7], in [8] and in experiment [9] was inactive.
With `C=C(C)C(=O)OCC(CC)(COC(=O)C(=C)C)COC(=O)C(=C)C`, the outcome in [1], in [2], in experiment [3], in [4], in [5] and in experiment [6] was inactive. In addition, the molecule was classed as inactive in experiment [7], in experiment [8] and in experiment [9].
As to `CCCCCCCCCCCCCC(=O)OCC(O)CO` (stereo not drawn), the outcome in experiment [1], in experiment [2], in experiment [3], in experiment [4], in [5] and in experiment [6] was inactive. In addition, the result in [7], in [8] and in experiment [9] was inactive.
For the molecule `CCCC(=O)OCCc1ccccc1`, the outcome in [1], in [2], in [3], in experiment [4], in experiment [5] and in experiment [6] was inactive. Further, the molecule was called inactive in [7], in [8] and in [9].
Take `C=C1CC[C@H](O)C/C1=C/C=C1\CCC[C@]2(C)[C@@H]([C@H](C)/C=C/[C@H](C)C(C)C)CC[C@@H]12`: the outcome in [1], in experiment [2], in experiment [3], in experiment [4], in experiment [5] and in [6] was inactive. The outcome in experiment [7], in experiment [8] and in experiment [9] was inactive.
Consider `CC1=CC[C@@]23C[C@@H]1C(C)(C)[C@@H]2CC[C@H]3C`, for which the outcome in experiment [1], in [2], in experiment [3], in experiment [4], in [5] and in experiment [6] was inactive. Besides, the call in experiment [8] and in experiment [9] was inactive. Moreover, in [7], the AC50 is 157000 nM (active).
Consider `COC(=O)c1ccc([N+](=O)[O-])cc1`, for which the result in [1], in experiment [2], in experiment [3], in [4], in experiment [5] and in [6] was inactive. For the same molecule, the molecule was called inactive in [7], in [8] and in experiment [9].
On to `CCC(Cl)C(Cl)C(Cl)CC(Cl)C(Cl)C(C)Cl` (stereo not drawn), for which, in experiment [1], the AC50 is 83900 nM (active). The call in experiment [2], in experiment [3], in experiment [4], in experiment [5], in experiment [6] and in [7] was inactive. For the same molecule, the call in experiment [8] and in [9] was inactive.
Turning to `[O-]n1ccccc1=S.[O-]n1ccccc1=S.[Zn+2]`, in experiment [1], the AC50 is 976 nM (active). Also, the molecule was classed as inactive in experiment [2], in experiment [3], in [4], in [5], in [6] and in [7]. Also, the molecule was classed as inactive in experiment [8] and in [9].
Regarding `CCCCCCC(C)(C)S`, the outcome in experiment [1], in experiment [2], in [3], in [4], in experiment [5] and in [6] was inactive. In addition, the call in experiment [7], in experiment [8] and in [9] was inactive.
On to `CC1CCC(C(C)C)C(O)C1` (stereo not drawn), for which the outcome in [1], in experiment [2], in [3], in experiment [4], in [5] and in experiment [6] was inactive. Further, the molecule was called inactive in experiment [7], in experiment [8] and in [9].
